# Assay results reported in PubChem BioAssay (NCATS).
# Inconclusive results are not listed. Where a call stands in place of a potency, no number is given. The source made the active and inactive calls. The call rests on the fitted dose curve; in most records, active means well fitted inhibition curve with a large enough effect; inconclusive means small, poorly fitted or top-dose-only effect; inactive means flat fitted curve, though single readings scatter.
# Tested on: MCC-26
# Experiment: qHTS assay to identify novel small-molecules to repurpose for Merkel cell carcinoma treatment (AID 1296009); further: nearly all actives have a fitted effect of over 60% in size
# Details: MCC and control cell lines, CellTiter-Glo viability, 72 h; series mostly up to 46 µM
# From the text: MCC is a rare and aggressive neuroendocrine skin cancer with limited treatment options. Approximately 80% of MCCs have the Merkel cell polyomavirus (MCPyV) DNA integrated into the host genome (virus-positive: VP-MCC) and viral oncogenes drive oncogenesis. The remaining MCCs are virus-negative (VN-MCC) and are caused by UV mutagenesis. To identify novel treatments for VP-MCC and/or VN-MCC we screened three VP-MCC cell lines (WAGA, MKL-1, MKL-2), three VN-MCC cell lines (MCC-13, MCC-26, UISO), and four immortalized, non-transformed control cell lines (HaCaT, HEK293T, CRL7250, NIH-3T3) against ~2,400 compounds in the NCGC Pharmaceutical Collection (NPC) and ~1,900 compounds in the Mechanism Interrogation PlatE (MiPE). Using cell viability as a readout (CellTiter-Glo assay) we found both overlapping and distinct drugs that can be repurposed for the treatment of VP-MCC and VN-MCC.
# A high-throughput screen was conducted in 1536-well white flat bottom plates (Corning) on a Kalypsys robotic system. Cell lines WAGA, MKL-1, MKL-2, MCC-13, MCC-26, UISO, HaCaT, HEK293T, CRL7250, and NIH-3T3 were screened against 2 small molecule annotated drug libraries NPC and MIPE in dose response (8 and 11 pt. respectively) measuring cell viability after 72 hours of incubation. […] A 1,536 pintool (Kalypsys) was used to transfer 23 nL of compound in DMSO to the 1,536-well assay plates. After 72 hr incubation at 37 degree celsius, 2.5 uL of CellTiter-Glo (Promega) was dispensed into each well using a BiorapTR. Plates were incubated at room temperature for 10 min, transferred to a ViewLux (PerkinElmer) and the luminescence was recorded using an exposure time of 2 seconds. Relative luminescence units (RLUs) were normalized to in-plate controls (no cells as a positive (cytotoxicity) control, DMSO as negative control) and the normalized data was processed using NCATS in-house software.
# Potency means the concentration at half of the fitted maximal effect.
row,SMILES,Potency
1,CCCCC(CC)COC(=O)c1ccccc1C(=O)O (stereo not given),inactive
2,CN(C(=O)C(Cl)Cl)c1ccc(OC(=O)c2ccco2)cc1,inactive
3,Cc1cc(C(C)(C)C)c(O)c(C(C)(C)C)c1,inactive
4,O=C(CCCCCCCCC#CI)Oc1ccccc1,inactive
5,CC[C@@]1(O)C(=O)OCc2c1cc1n(c2=O)Cc2c-1nc1ccccc1c2/C=N/OC(C)(C)C,0.0944 µM (active)
6,NS(=O)(=O)c1ccc(N2CCCCS2(=O)=O)cc1,inactive
7,CCCC(=O)Nc1ccc(O)c(C(C)=O)c1,inactive
8,NS(=O)(=O)c1cc2c(cc1Cl)CN(C1CCCCC1)C2=O,inactive
9,Nc1ncnc2nc[nH]c12,inactive
10,Nc1c[n+](N2CCOCC2)no1,inactive
11,CCCC(=O)OCOC(=O)C1=C(C)NC(C)=C(C(=O)OC)C1c1cccc(Cl)c1Cl (stereo not given),inactive
12,CC(C)C(C)(C)C(C)(C)C(C)(C)S,inactive
13,CCc1cc(S(=O)(=O)O)c2cc(C(C)C)cccc1-2,inactive
14,CN1CCCN(C(c2ccccc2)c2ccc(Cl)cc2)CC1 (stereo not given),inactive
15,CN1C(CSCC(F)(F)F)Nc2cc(Cl)c(S(N)(=O)=O)cc2S1(=O)=O (stereo not given),inactive
16,C[C@H](N)C(=O)N[C@@H](C)C(=O)NC1[C@H]2CN(c3nc4c(cc3F)c(=O)c(C(=O)O)cn4-c3ccc(F)cc3F)C[C@@H]12 (stereo not given in full),inactive
17,CCOC(=O)N1CCC(n2c(=O)[nH]c3cc(Cl)ccc32)CC1,inactive
18,Cc1cccc(N(C)C(=S)Oc2ccc3c(c2)CCC3)c1,inactive
19,OCc1c[nH]c2ccccc12,inactive
20,COc1ccc([C@@H]2Sc3ccccc3NC(=O)[C@@H]2O)cc1,inactive

row,SMILES,Potency
1,CCOC(=O)C(=O)CCCCCCl,inactive
2,CCOc1ccc(NS(=O)(=O)c2ccc(N)cc2)nn1,inactive
3,Cc1cc(=O)oc2cc(O[C@@H]3SC[C@@H](O)[C@H](O)[C@H]3O)ccc12,inactive
4,CCc1cc2cc(OC)c(OC)cc2c(Cc2ccccc2)n1,inactive
5,COC(=O)/C=C\C(=O)OC,inactive
6,Cc1cccc(C)c1NC(=O)c1ccc(N)cc1,inactive
7,CCN1CCN(c2cc(-c3ccc(F)cc3)c3c(n2)CCCCCC3)CC1,inactive
8,OC(CCCN1CCCCC1)(c1ccccc1)c1ccccc1,inactive
9,CCCCN(CCCC)C(C(N)=O)c1ccc(OC)cc1 (stereo not given),inactive
10,CC(=O)N[C@@H](CCC(N)=O)C(=O)O,inactive
11,CCCCCCCCCCCCCCCC[N+](C)(C)Cc1ccccc1,29.9 µM (active)
12,CC(C)CCCC(C)NCCC(C)C (stereo not given),inactive
13,CC1(C)S[C@@H]2[C@H](NC(=O)C(c3ccccc3)S(=O)(=O)O)C(=O)N2[C@H]1C(=O)O (stereo not given in full),inactive
14,CC(Oc1c(Cl)cccc1Cl)C1=NCCN1 (stereo not given),inactive
15,CCOC(=O)C1=C(C)NC(C)=C(C(=O)OCC)C1c1ccccc1/C=C/C(=O)OC(C)(C)C,inactive
16,O=C(OCCN1CCOCC1)c1cccnc1Nc1cccc(C(F)(F)F)c1,inactive
17,O=C(NN1CCCC1)NS(=O)(=O)c1ccc(Cl)cc1,inactive
18,O=C(CCCl)NCCc1ccccc1,inactive
19,COc1cc(/C=C/C(N)=O)cc(OC)c1OC,inactive
20,CC(=O)[C@@]1(O)CC[C@H]2[C@@H]3C[C@H](C)C4=CC(=O)CC[C@]4(C)[C@H]3CC[C@@]21C,inactive
